Experimental data from PubChem BioAssay (Tox21).
Results filed as inconclusive are left out. The source made the active and inactive calls. Unless noted, the call rests on the fitted dose curve; in most records, active means well fitted curve in the direction sought with a large enough effect in the repeat runs; inconclusive means weak or mixed curves; inactive means no such curve, though single readings can be large; an effect the other way counts as inactive or inconclusive.

How the values were obtained:
[1] = biological target: Aryl hydrocarbon receptor (Homo sapiens) (UniProt P35869); test: qHTS assay to identify small molecule that activate the aryl hydrocarbon receptor (AhR) signaling pathway (AID 743085); further: nearly all actives have a fitted effect of over 15% in size; further: potency means the concentration at half of the fitted maximal effect;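 on activation: HG2L7.5c1 human HepG2 liver cells with stably integrated DRE-driven firefly reporter; series mostly up to about 70 µM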
Sequence of Aryl hydrocarbon receptor (Homo sapiens) (P35869 whole entry, looked up): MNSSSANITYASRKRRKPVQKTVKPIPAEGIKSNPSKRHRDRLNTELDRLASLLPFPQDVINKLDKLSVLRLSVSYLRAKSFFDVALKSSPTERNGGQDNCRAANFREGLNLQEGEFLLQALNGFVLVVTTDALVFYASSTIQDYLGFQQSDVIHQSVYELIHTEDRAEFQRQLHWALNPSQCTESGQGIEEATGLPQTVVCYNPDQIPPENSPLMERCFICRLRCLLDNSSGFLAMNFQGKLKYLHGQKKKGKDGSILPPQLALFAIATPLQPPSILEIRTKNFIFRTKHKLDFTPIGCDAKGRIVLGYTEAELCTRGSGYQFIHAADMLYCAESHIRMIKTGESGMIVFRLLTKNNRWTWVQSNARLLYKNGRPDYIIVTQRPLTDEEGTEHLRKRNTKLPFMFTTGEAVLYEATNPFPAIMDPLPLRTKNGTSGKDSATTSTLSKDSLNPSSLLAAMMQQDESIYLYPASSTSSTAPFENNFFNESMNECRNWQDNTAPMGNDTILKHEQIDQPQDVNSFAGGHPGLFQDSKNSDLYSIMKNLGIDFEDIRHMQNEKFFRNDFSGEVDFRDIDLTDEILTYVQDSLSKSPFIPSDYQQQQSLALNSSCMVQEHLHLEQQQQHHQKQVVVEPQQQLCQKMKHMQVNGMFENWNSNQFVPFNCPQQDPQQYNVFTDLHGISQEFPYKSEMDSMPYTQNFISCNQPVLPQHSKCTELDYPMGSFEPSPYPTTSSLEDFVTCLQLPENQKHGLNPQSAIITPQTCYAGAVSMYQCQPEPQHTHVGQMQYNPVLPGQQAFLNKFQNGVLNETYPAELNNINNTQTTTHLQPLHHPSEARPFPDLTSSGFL
Procedure, shortened: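 Steps: seed HepG2-AhR-luc cells; allow 5 h at 37C; pin-transfer test compound or vehicle; incubate 24 h at 37C; add viability dye (30 min, 37C) and read fluorescence; add luciferase substrate (30 min, RT) and read luminescence.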

[2] = qHTS assay to identify small molecule that activate the aryl hydrocarbon receptor (AhR) signaling pathway - cell viability counter screen (AID 743086); further: nearly all actives have a fitted effect of over 45% in size; further: potency means the concentration at half of the fitted maximal effect;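 on viability change, negative = cytotoxic: HepG2 liver cells carrying the AhR DRE luciferase reporter; series mostly up to about 70 µM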
Procedure, shortened: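 HepG2-AhR-luc (HG2L7.5c1) cells, 4000/well, treated 24 h at 37 C with compound; viability measured as CellTiter-Fluor fluorescence after 30 min in the same wells as the luciferase read.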

[3] = qHTS assay to identify small molecule antagonists of the peroxisome proliferator-activated receptor gamma (PPARg) signaling pathway - cell viability counter screen (AID 743194); further: nearly all actives have a fitted effect of over 55% in size
Procedure, shortened: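 Cytotoxicity counter screen in PPARg-bla HEK293H cells, same wells as reporter assay. Compounds plus 50 nM rosiglitazone (final) for 17 h at 37 C, then viability read by CellTiter-Glo luminescence.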

[4] = qHTS assay for small molecule agonists of the antioxidant response element (ARE) signaling pathway (AID 743202; active means well fitted activation curve with a large enough effect in the signal ratio in the repeat runs, not every such curve was filed as active; the % refers to the signal ratio; further: potency means the concentration at half of the fitted maximal effect)
Procedure, shortened: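 HepG2 ARE-bla reporter line, 2,000 cells/well; 5 h preincubation 37 C/5% CO2; compound (DMSO) 16 h 37 C; B/G FRET substrate 2 h RT; fluorescence intensity.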

[5] = qHTS assay for small molecule activators of the heat shock response signaling pathway - cell viability counter screen (AID 743209); further: nearly all actives have a fitted effect of over 50% in size; further: potency means the concentration at half of the fitted maximal effect
Procedure, shortened: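 Same-well multiplex: after 2.5 h room-temperature incubation with LiveBLAzer B/G substrate and fluorescence reading, CellTiter-Glo reagent was added to HSE-bla HeLa cells that had received compound for 5 h at 37 C; luminescence read after 30 min.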

[6] = qHTS assay to identify small molecule agonists of the peroxisome proliferator-activated receptor delta (PPARd) signaling pathway - cell viability counter screen (AID 743211); further: nearly all actives have a fitted effect of over 55% in size; further: potency means the concentration at half of the fitted maximal effect
Procedure, shortened: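 Viability of GeneBLAzer PPARd UAS-bla HEK293H cells was assessed after 17 h compound incubation at 37C, using CellTiter-Glo reagent added after the reporter read and luminescence recorded 30 min later.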

[7] = biological target: Peroxisome proliferator-activated receptor delta (Homo sapiens) (UniProt Q03181); test: qHTS assay to identify small molecule agonists of the peroxisome proliferator-activated receptor delta (PPARd) signaling pathway (AID 743212; calls by dose curve)
Sequence of Peroxisome proliferator-activated receptor delta (Homo sapiens) (Q03181 whole entry, looked up): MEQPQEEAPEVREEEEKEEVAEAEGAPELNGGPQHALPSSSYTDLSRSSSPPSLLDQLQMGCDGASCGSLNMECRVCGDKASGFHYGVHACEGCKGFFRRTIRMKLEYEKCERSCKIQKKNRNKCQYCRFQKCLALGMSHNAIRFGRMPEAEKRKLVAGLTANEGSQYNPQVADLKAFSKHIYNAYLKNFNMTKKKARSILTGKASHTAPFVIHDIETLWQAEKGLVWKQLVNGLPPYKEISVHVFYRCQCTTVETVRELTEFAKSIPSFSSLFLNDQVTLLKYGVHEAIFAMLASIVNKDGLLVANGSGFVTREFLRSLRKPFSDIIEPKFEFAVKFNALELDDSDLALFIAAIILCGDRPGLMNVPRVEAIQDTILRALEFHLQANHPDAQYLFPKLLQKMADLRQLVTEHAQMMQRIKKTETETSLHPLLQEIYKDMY
Procedure, shortened: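 Read-out: beta-lactamase FRET fluorescence after 2 h room-temperature incubation with LiveBLAzer B/G substrate. Cells were HEK293H carrying a UAS-bla reporter for PPARd, treated at 37 C with DMSO-dissolved compounds.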

[8] = qHTS assay to identify small molecule antagonists of the peroxisome proliferator-activated receptor delta (PPARd) signaling pathway - cell viability counter screen (AID 743213); further: nearly all actives have a fitted effect of over 50% in size; further: potency means the concentration at half of the fitted maximal effect
Procedure, shortened: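 HEK293H PPARd UAS-bla cells, 5 h pre-incubation, compound + L165041 300 nM final, 17 h 37 C; B/G FRET substrate 2 h RT; then CellTiter-Glo 30 min RT, luminescence.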

[9] = biological target: Peroxisome proliferator-activated receptor delta (Homo sapiens) (UniProt Q03181); test: qHTS assay to identify small molecule antagonists of the peroxisome proliferator-activated receptor delta (PPARd) signaling pathway (AID 743215; active means well fitted inhibition curve with a large enough effect in the signal ratio in the repeat runs, not every such curve was filed as active; the % refers to the signal ratio;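 further: cells stimulated with agonist L165041 at 300 nM final during compound exposure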; further: potency means the concentration at half of the fitted maximal effect)
Procedure, shortened: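 Fluorescence from cleaved LiveBLAzer B/G FRET substrate (2 h, room temperature) reports PPARd-driven beta-lactamase in HEK293H UAS-bla cells. Cells had been treated 17 h at 37 C with compound plus 300 nM final L165041.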

[10] = biological target: Bile acid receptor (Homo sapiens) (UniProt Q96RI1); test: qHTS assay to identify small molecule antagonists of the farnesoid-X-receptor (FXR) signaling pathway (AID 743217; active means well fitted inhibition curve with a large enough effect in the signal ratio in the repeat runs, not every such curve was filed as active; the % refers to the signal ratio)
Sequence of Bile acid receptor (Homo sapiens) (Q96RI1 whole entry, looked up): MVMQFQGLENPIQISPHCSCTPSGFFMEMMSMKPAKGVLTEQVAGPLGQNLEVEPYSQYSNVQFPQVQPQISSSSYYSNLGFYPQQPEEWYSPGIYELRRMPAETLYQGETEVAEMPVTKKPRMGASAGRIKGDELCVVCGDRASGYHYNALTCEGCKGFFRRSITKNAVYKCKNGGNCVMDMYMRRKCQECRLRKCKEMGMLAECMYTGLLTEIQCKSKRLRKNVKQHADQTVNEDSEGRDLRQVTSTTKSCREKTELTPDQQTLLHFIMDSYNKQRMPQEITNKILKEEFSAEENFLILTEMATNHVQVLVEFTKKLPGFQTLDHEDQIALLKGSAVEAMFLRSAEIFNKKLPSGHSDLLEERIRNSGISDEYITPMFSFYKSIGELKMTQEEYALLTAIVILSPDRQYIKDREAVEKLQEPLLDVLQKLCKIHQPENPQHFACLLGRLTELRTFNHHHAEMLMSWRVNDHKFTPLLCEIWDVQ
Procedure, shortened: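 FRET fluorescence after 2 h room-temperature LiveBLAzer loading gives the readout. Prior step: FXR-bla HEK 293T cells, seeded and incubated 5 h, received test compounds plus 50 uM final CDCA for 16 h at 37 °C.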

[11] = qHTS assay to identify small molecule agonists of the farnesoid-X-receptor (FXR) signaling pathway - cell viability counter screen (AID 743218); further: nearly all actives have a fitted effect of over 45% in size; further: potency means the concentration at half of the fitted maximal effect
Procedure, shortened: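 Readout: CellTiter-Glo luminescence, 30 min RT, multiplexed after the FXR-bla FRET reading. HEK 293T FXR-UAS-bla cells received compound 5 h post-plating and were incubated 16 h at 37 C.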

[12] = biological target: Bile acid receptor (Homo sapiens) (UniProt Q96RI1); test: qHTS assay to identify small molecule agonists of the farnesoid-X-receptor (FXR) signaling pathway (AID 743220; active means well fitted activation curve with a large enough effect in the signal ratio in the repeat runs, not every such curve was filed as active; the % refers to the signal ratio)
Procedure, shortened: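 FXR-UAS-bla HEK 293T cells carrying a UAS-driven beta-lactamase reporter were plated for 5 h at 37C/5% CO2, then exposed to DMSO-dissolved Tox21 10K compounds for 16 h at 37C. A LiveBLAzer B/G FRET substrate was loaded for 2 h at room temperature before fluorescence reading.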

[13] = qHTS assay to identify small molecule antagonists of the farnesoid-X-receptor (FXR) signaling pathway - cell viability counter screen (AID 743221; active means well fitted cell-killing curve with a large enough effect in the repeat runs, not every such curve was filed as active; further: nearly all actives have a fitted effect of over 50% in size)
Procedure, shortened: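 Quantitative HTS of the Tox21 10K library run in parallel with the beta-lactamase reporter read. HEK 293T cells carrying a UAS-driven bla reporter got compound and 50 uM CDCA (final) for 16 h; ATP-based luminescence followed.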

[14] = biological target: Vitamin D3 receptor (Homo sapiens) (UniProt P11473); test: qHTS assay to identify small molecule agonists of the vitamin D receptor (VDR) signaling pathway (AID 743222; calls by dose curve)
Sequence of Vitamin D3 receptor (Homo sapiens) (P11473 whole entry, looked up): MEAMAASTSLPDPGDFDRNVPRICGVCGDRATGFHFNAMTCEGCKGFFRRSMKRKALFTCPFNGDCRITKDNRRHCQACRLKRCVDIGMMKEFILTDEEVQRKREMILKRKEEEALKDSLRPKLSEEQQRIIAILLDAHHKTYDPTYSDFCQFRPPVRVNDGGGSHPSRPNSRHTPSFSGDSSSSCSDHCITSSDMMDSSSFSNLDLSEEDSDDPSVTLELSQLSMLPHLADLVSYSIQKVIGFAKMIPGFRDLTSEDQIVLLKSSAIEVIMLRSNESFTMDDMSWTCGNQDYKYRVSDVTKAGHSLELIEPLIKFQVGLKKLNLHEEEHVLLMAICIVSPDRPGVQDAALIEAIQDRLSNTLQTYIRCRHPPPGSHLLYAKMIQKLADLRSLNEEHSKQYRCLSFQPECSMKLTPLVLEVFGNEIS
Procedure, shortened: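 Following 4 h attachment at 37C, VDR-bla cells (2,000 per well) received DMSO-dissolved compounds or controls. After 16 h incubation, LiveBLAzer B/G FRET substrate was added and fluorescence read 2 h later at room temperature.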

[15] = qHTS assay for small molecule agonists of the antioxidant response element (ARE) signaling pathway - cell viability counter screen (AID 743203; calls by dose curve; further: nearly all actives have a fitted effect of over 55% in size; further: potency means the concentration at half of the fitted maximal effect)
Procedure, shortened: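 Measured in the same wells as the beta-lactamase ARE reporter, this read-out is CellTiter-Glo luminescence from HepG2 ARE-bla cells given compounds for 16 hrs.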

[16] = qHTS assay for small molecule activators of the heat shock response signaling pathway (AID 743210; active means well fitted activation curve with a large enough effect in the signal ratio in the repeat runs, with a control signal flat, not every such curve was filed as active; the % refers to the signal ratio;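 further: HeLa cells with beta-lactamase reporter driven by heat shock elements; series mostly up to about 63 µM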)
Procedure, shortened: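 Beta-lactamase reporter read-out: FRET substrate fluorescence after 2.5 h at RT, following 5 h compound treatment at 37 C of HeLa cells carrying HSE-driven bla reporter; quantitative HTS format.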

[17] = qHTS assay to identify small molecule agonists of the vitamin D receptor (VDR) signaling pathway - cell viability counter screen (AID 743224); further: series mostly up to about 63 µM; nearly all actives have a fitted effect of over 50% in size
Procedure, shortened: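 In parallel with the bla FRET readout, cytotoxicity toward VDR-bla cells after 16 h compound exposure was assessed by CellTiter-Glo, with luminescence recorded after a 30 min room-temperature incubation.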

[18] = biological target: Vitamin D3 receptor (Homo sapiens) (UniProt P11473); test: qHTS assay to identify small molecule antagonists of the vitamin D receptor (VDR) signaling pathway (AID 743223; active means well fitted inhibition curve with a large enough effect in the signal ratio in the repeat runs, not every such curve was filed as active; the % refers to the signal ratio)
Procedure, shortened: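 Fluorescence from LiveBLAzer B/G FRET substrate, read after 2 h at room temperature, reflects beta-lactamase reporter activity in VDR-bla cells treated 16 h at 37C with compounds and agonist 1alpha,25-dihydroxyvitamin D3 (3 nM final).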

[19] = biological target: Peroxisome proliferator-activated receptor gamma (Homo sapiens) (UniProt P37231); test: qHTS assay to identify small molecule agonists of the peroxisome proliferator-activated receptor gamma (PPARg) signaling pathway (AID 743094; active means well fitted activation curve with a large enough effect in the signal ratio in the repeat runs, not every such curve was filed as active; the % refers to the signal ratio)
Sequence of Peroxisome proliferator-activated receptor gamma (Homo sapiens) (P37231 whole entry, looked up): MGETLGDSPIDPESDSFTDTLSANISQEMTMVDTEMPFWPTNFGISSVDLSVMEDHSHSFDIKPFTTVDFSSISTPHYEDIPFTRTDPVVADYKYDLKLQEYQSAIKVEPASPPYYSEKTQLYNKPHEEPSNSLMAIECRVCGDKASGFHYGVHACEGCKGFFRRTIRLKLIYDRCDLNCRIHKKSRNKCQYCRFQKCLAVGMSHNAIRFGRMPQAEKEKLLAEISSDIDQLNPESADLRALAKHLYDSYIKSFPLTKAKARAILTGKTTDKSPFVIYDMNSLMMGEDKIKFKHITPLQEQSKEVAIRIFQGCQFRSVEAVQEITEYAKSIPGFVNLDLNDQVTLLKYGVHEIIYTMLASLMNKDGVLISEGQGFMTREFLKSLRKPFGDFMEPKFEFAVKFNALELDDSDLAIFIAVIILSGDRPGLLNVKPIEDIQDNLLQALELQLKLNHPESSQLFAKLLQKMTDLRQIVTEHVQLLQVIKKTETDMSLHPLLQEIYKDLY
Procedure, shortened: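 Cell-based bla reporter, HEK293H background, PPARg-driven UAS. Pre-incubation 5 h, 37C, 5% CO2. Compound 17 h, 37C. Substrate 1 h RT; fluorescence.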

[20] = biological target: Peroxisome proliferator-activated receptor gamma (Homo sapiens) (UniProt P37231); test: qHTS assay to identify small molecule antagonists of the peroxisome proliferator-activated receptor gamma (PPARg) signaling pathway (AID 743191; calls by dose curve; further: series mostly up to about 63 µM; nearly all actives have a fitted effect of over 30% in size)
Procedure, shortened: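 GeneBLAzer PPARg UAS-bla HEK293H cells, 5 h post-plating, exposed to compounds 17 h at 37C. LiveBLAzer B/G FRET substrate added for 1 h at room temperature; beta-lactamase reporter read by fluorescence intensity.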
On the % scale 0 is the no-effect control and ±100 the full control effect.

Nc1nc2c(ncn2COCCO)c(=O)[nH]1
inactive: Potency [1] | Potency [2] | Potency [3] | Potency [4] | Potency [5] | Potency [6] | Potency [7] | Potency [8] | Potency [9] | Potency [10] | Potency [11] | Potency [12] | Potency [13]

S=C([S-])NCCNC(=S)[S-].S=C([S-])NCCNC(=S)[S-].[Mn+2].[Zn+2]
inactive: Potency [1] | Potency [2] | Potency [5] | Potency [6] | Potency [8] | Potency [13] | Potency [14]
active: Potency [4] 4.73 µM

O=C(O)c1cc(N=Nc2ccc([N+](=O)[O-])cc2)ccc1O
active: Potency [1] 3.37 µM | Potency [2] 53.5 µM | Potency [4] 60 µM | Potency [11] 30.3 µM
inactive: Potency [15] | Potency [5] | Potency [16] | Potency [6] | Potency [8] | Potency [13]

FC(F)(F)c1cccc(Cl)c1
inactive: Potency [1] | Potency [2] | Potency [3] | Potency [4] | Potency [5] | Potency [6] | Potency [7] | Potency [9] | Potency [10] | Potency [11] | Potency [12] | Potency [13] | Potency [17]

COC1=C(OC)C(=O)C(CCCCCCCCCCO)=C(C)C1=O
inactive: Potency [1] | Potency [2] | Potency [3] | Potency [4] | Potency [15] | Potency [16] | Potency [8] | Potency [11] | Potency [12] | Potency [13] | Potency [14]
active: Potency [9] 26.6 µM

O=C(O)CN(CCN(CC(=O)O)CC(=O)O)CC(=O)O
inactive: Potency [1] | Potency [2] | activation [4] -0.355% [at 3.74 µM] | viability change, negative = cytotoxic [15] -5.36% [at 3.74 µM] | activity change, negative = cytotoxicity [5] 20.3% [at 2.7 µM] | activity change, negative = cytotoxicity [6] 0.566% [at 2.7 µM] | viability change, negative = cytotoxic [8] 5.49% [at 2.83 µM] | viability change, negative = cytotoxic [11] -17.2% [at 2.7 µM] | activity change, negative = cytotoxicity [13] -12.7% [at 2.69 µM] | activity change, negative = cytotoxicity [17] -2.08% [at 2.7 µM]

C=CC(=O)OCCOC(=O)C=C
active: Potency [4] 61.1 µM | Potency [5] 6.92 µM
inactive: Potency [1] | Potency [2] | Potency [8] | Potency [13] | Potency [18] | Potency [17]

CC(C(=O)O)c1ccc2c(c1)[nH]c1ccc(Cl)cc12 (centres undefined)
inactive: Potency [1] | Potency [2] | Potency [19] | Potency [5] | Potency [16] | Potency [6] | Potency [8] | Potency [11] | Potency [12] | Potency [13] | Potency [18] | Potency [17]

Nc1nc(N)nc(-c2cc(Cl)ccc2Cl)n1
inactive: Potency [1] | Potency [2] | Potency [3] | Potency [4] | Potency [15] | Potency [5] | Potency [16] | Potency [6] | Potency [7] | Potency [8] | Potency [9] | Potency [10] | Potency [11] | Potency [12] | Potency [13] | Potency [17]

CCN(CC)C(=O)c1cc(S(=O)(=O)Cc2ccccc2)c(N2CCC(c3ccccc3)CC2)cc1N(CC)CCN(C)C
inactive: Potency [1] | Potency [16] | Potency [7] | Potency [10] | Potency [12] | Potency [14]
active: Potency [2] 23.7 µM | Potency [15] 21.4 µM | Potency [6] 21.6 µM | Potency [8] 6.84 µM | Potency [9] 17.2 µM

COc1cc(S(=O)(=O)O)c(C)cc1N=Nc1c(O)ccc2cc(S(=O)(=O)O)ccc12
inactive: Potency [1] | Potency [19] | Potency [20] | Potency [3] | Potency [4] | Potency [15] | Potency [5] | Potency [6] | Potency [7] | Potency [8] | Potency [9] | Potency [10] | Potency [11] | Potency [12] | Potency [13] | Potency [14] | Potency [18] | Potency [17]

CCCCCCCCCCCC(=O)OCC(C)OC(=O)CCCCC(=O)O (centres undefined)
inactive: Potency [1] | Potency [2] | Potency [3] | Potency [15] | Potency [5] | Potency [6] | Potency [7] | Potency [8] | Potency [9] | Potency [11] | Potency [13] | Potency [14] | Potency [17]
